Consider eleven molecules from PubChem BioAssay (EPA / NIEHS).

One test relates to TTR (gene 7276). In words: CCTE_GLTED_hTTR_0.125uM: CCTE's human Transthyretin (hTTR) Inhibition Assay, with 0.125uM TTR, Great Lakes Toxicology and Ecology Division (GLTED) Lab (AID 2284431).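 Note: hits lower the fluorescence signal relative to DMSO baseline.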 Put shortly:
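TTR 0.125uM + test chemical, 2 h; ANSA probe displacement; ex 380/em 475 fluorescence; signal loss vs DMSO control.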

Test [1] is described as follows: CCTE_Padilla_ZF_Score.Position: CCTE's 144 Hour Post-fertilization zebrafish Assay Score for Position, Padilla Lab (AID 2284409). The essentials: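 Wild-type zebrafish embryos (with chorions) exposed singly from 6–8 hpf in sealed wells of Hanks' solution at 26C, rinsed at 5 dpf. At 6 dpf, blinded assessors scored abnormal water-column position by brightfield stereomicroscopy, relative to DMSO.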

Test [2] can be described thus: CCTE_Padilla_ZF_Score.Living: CCTE's 144 Hour Post-fertilization zebrafish Assay Score for Viability, Padilla Lab (AID 2284410).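 Note: larval death at 6 dpf judged by absent heartbeat or coagulation.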 Put shortly:
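Wild-type zebrafish embryos were exposed singly from 6–8 hpf in sealed wells of Hanks' solution at 26C, then rinsed at 5 dpf. At 6 dpf, blinded assessors scored mortality (no heartbeat or coagulation) by stereomicroscopy, fitted against DMSO.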

Test [3] is described as follows: CCTE_Padilla_ZF_Score.General: CCTE's 144 Hour Post-fertilization zebrafish Assay Score for General Malformation, Padilla Lab (AID 2284411). The essentials: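 Wild-type zebrafish embryos were plated singly at 6-8 hpf in 10% Hanks' and exposed in sealed wells at 26C until rinsed on 5 dpf. At 6 dpf two blinded assessors scored mortality, hatching and malformations by stereomicroscopy; gain-of-signal versus DMSO.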

Test [4] is described as follows: CCTE_Padilla_ZF_Score.Tail: CCTE's 144 Hour Post-fertilization zebrafish Assay Score for Tail Malformation, Padilla Lab (AID 2284414). The essentials:
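Wild-type zebrafish embryos, one per well in 200 uL 10% Hanks', dosed at 6-8 hpf, sealed, and kept at 26 C on a 14:10 h light cycle. Chemical was rinsed out at 5 dpf. Blinded brightfield scoring of tail defects followed at 6 dpf.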

A short description of test [5]: CCTE_Padilla_ZF_Score.Blood_pooling: CCTE's 144 Hour Post-fertilization zebrafish Assay Score for Blood Pooling, Padilla Lab (AID 2284415). The essentials:
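Wild-type outbred zebrafish embryos, one per well in 10% Hanks', exposed from 6–8 hpf in sealed plates at 26C on 14:10 h light:dark, rinsed at 5 dpf. Blinded stereomicroscope scoring of blood pooling at 6 dpf; gain-of-signal versus DMSO.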

A short description of test [6]: CCTE_Padilla_ZF_Score.Any: CCTE's 144 Hour Post-fertilization zebrafish Assay Score for Any Mortality or Malformation, Padilla Lab (AID 2284416). Put shortly:
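Wild-type zebrafish embryos with chorions, one per well in 10% Hanks' from 6–8 hpf, dosed in sealed plates at 26 C, 14:10 h light:dark; rinsed at 5 dpf; blinded scoring at 6 dpf for death or malformation, versus DMSO.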

The structures appear in SMILES notation. “And” between values parts separate entries of the source, which are not always exact repeats. Equal entries are not always repeated. Some compounds were tested as several samples or in several runs, with calls that do not always agree. The source made the active and inactive calls. Rule for the calls: active = hit-call score of the fitted dose curve at least 0.9, where 1 is the maximum; inactive = score below 0.9.

In general, AC50 refers to the concentration at which the activity in the assay is half-maximal. Turning to `COP(=S)(OC)Oc1ccc([N+](=O)[O-])cc1`, the AC50 in the test on TTR (gene 7276) is 21.3 µM (active).

Take `O=S(=O)(O)C(F)(F)C(F)(F)C(F)(F)C(F)(F)C(F)(F)C(F)(F)C(F)(F)C(F)(F)F`: the concentration at half-maximal activity (AC50) in test [1] is 8.18 µM (active) and 3.91 µM (active); in test [2] it was 10.7 µM (active) and 21.1 µM (active); in test [3], 8.72 µM (active) and 4.84 µM (active); in test [4], 8.73 µM (active) and 32.7 µM (active); in test [5], 10 µM (active); in test [6], 8.52 µM (active) and 3.26 µM (active). The AC50 in the test with TTR (gene 7276) is 115 nM (active) and 159 nM (active). In addition, the molecule was classed as inactive in test [5].

Consider `CCCN(CCC)c1c([N+](=O)[O-])cc(C(F)(F)F)cc1[N+](=O)[O-]`, for which, in the test with TTR (gene 7276), the AC50 is 26.1 µM (active).

Consider `O=C(O)COc1ccc(Cl)cc1Cl`, for which the half-maximal activity concentration (AC50) in the test with TTR (gene 7276) was 8.12 µM (active) and 10.7 µM (active).

As for `Oc1cc(Cl)ccc1Oc1ccc(Cl)cc1Cl`, the AC50 in the test with TTR (gene 7276) was 0.219 µM (active).

As for `COP(=S)(OC)Oc1ccc(SC)c(C)c1`, the AC50 in the test with TTR (gene 7276) was 6.11 µM (active).

As to `C#CCN1C(=O)COc2cc(F)c(N3C(=O)C4=C(CCCC4)C3=O)cc21`, the AC50 in the test on TTR (gene 7276) was 13.3 µM (active).

`O=C(O)CCCOc1ccc(Cl)cc1Cl`: the AC50 in the test on TTR (gene 7276) is 2.54 µM (active).

For `O=C(O)C(F)(F)C(F)(F)C(F)(F)C(F)(F)C(F)(F)C(F)(F)C(F)(F)F`, the outcome in test [1], in test [2], in test [3], in test [4], in test [5] and in test [6] was inactive. Besides, the AC50 is 2.43 µM (active) and 81.8 µM (active) in test [6]; 159 nM (active) and 82.9 nM (active) in the test with TTR (gene 7276).

Regarding `Oc1ccc(Cl)cc1Cc1ccccc1`, in the test with TTR (gene 7276), the AC50 is 0.455 µM (active).

As to `ClC1C(Cl)C(Cl)C(Cl)C(Cl)C1Cl` (stereo not given), in test [3], the AC50 is 8.89 µM (active).
